SMILES strings stand for the structures. “And” between values parts separate entries of the source, which are not always exact repeats. Equal values may be shown once. Results filed as inconclusive are left out. Entries that show only a call come without a potency. The source made the active and inactive calls. Unless noted, calls come from the whole dose curve; as a rule, active = well fitted curve in the direction sought with a large enough effect in the repeat runs; inconclusive = weak or mixed curves; inactive = no such curve, though single readings can be large; an effect the other way counts as inactive or inconclusive.

The target in one test is Androgen receptor (Homo sapiens) (UniProt P10275). In words: qHTS assay to identify small molecule agonists of the androgen receptor (AR) signaling pathway (AID 743036; active = well fitted activation curve with a large enough effect in the signal ratio in the repeat runs, with a control signal flat, not every such curve was filed as active; the % refers to the signal ratio; note: potency is the fitted concentration of half-maximal effect). As to conditions: HEK293 AR-UAS-bla GripTite, beta-lactamase FRET ratio, 16 h; series mostly up to 62.4 µM. The gist of the method: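 HEK293 cells stably carrying a UAS-driven beta-lactamase reporter (GeneBLAzer AR-UAS-bla-GripTite) were plated at 2,000 cells/well, rested 4 h at 37C, then exposed to compounds in DMSO for 16 h. LiveBLAzer B/G FRET substrate was added for 2 h at room temperature; fluorescence read.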
Androgen receptor (Homo sapiens), sequence (P10275 whole entry, looked up): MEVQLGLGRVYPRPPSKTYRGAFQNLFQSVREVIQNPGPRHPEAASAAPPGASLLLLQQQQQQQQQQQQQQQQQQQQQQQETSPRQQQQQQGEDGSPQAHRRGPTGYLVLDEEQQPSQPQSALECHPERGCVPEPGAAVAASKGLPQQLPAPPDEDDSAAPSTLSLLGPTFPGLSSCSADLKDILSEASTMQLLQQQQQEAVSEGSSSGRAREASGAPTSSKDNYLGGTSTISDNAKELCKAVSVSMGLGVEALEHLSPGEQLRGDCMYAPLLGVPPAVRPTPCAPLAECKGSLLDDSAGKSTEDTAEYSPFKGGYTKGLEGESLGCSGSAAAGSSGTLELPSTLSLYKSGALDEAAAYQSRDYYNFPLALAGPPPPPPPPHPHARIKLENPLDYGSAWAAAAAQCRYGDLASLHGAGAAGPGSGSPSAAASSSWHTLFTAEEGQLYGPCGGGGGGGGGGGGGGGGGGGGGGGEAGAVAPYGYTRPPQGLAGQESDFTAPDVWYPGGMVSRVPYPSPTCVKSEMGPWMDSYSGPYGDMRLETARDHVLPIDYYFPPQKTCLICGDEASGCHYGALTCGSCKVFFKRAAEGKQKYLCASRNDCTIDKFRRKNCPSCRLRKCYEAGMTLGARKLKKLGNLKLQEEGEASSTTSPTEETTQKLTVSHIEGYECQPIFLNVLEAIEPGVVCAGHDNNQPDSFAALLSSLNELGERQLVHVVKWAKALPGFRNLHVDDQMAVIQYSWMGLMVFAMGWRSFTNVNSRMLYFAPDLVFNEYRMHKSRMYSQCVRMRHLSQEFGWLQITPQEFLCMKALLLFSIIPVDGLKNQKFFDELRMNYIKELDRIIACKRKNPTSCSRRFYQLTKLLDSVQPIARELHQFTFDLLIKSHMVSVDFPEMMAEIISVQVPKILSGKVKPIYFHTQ
As for `CC1(C)[C@H](C(=O)O[C@H](C#N)c2cccc(Oc3ccccc3)c2)[C@@H]1C=C(Br)Br`, the Potency result was “inactive”.
`CCC1(C2=NCCN2)Cc2ccccc2O1` (centres undefined): the Potency was 23.9 µM (active).
Consider `C=C(Cl)Cl`, for which the Potency entry was “inactive”.
As to `Nc1c(Br)cc(Br)c2c1C(=O)c1ccccc1C2=O`, the Potency entry was “inactive”.
Consider `Clc1ccc2ccccc2c1`, for which the Potency entry was “inactive”.
For the compound `Cc1cnc(C2=NC(C)(C(C)C)C(=O)N2)c(C(=O)O)c1` (centres undefined), the Potency entry is “inactive”.
Same read-out and setting: to `CCCCCBr` belongs “inactive”; to `O=C(Cl)OCCOCCOC(=O)Cl`, “inactive”.
In the case of `CN(C)N`, the Potency result was “inactive”.
For `O=C(N[C@H]1CN2CCC1CC2)c1ccc2c(c1)OCCO2`, the Potency entry is “inactive”.
`O=CC=O`: the Potency entry is “inactive”.
For `COCc1cnc(C2=NC(C)(C(C)C)C(=O)N2)c(C(=O)O)c1` (centres undefined), the Potency result is “inactive”.
On to `CC(Cl)C(=O)O` (centres undefined), for which the Potency result was “inactive”.
For `O=C(NCNC(=O)NC1C(=O)NC(=O)N1CO)NC1C(=O)NC(=O)N1CO` (centres undefined), the Potency entry is “inactive”.
For `FC(F)OC(F)(F)C(F)Cl` (centres undefined), the Potency result is “inactive”.
As to `NP(N)(=O)NC(=O)c1ccc(F)cc1`, the Potency entry is “inactive”.

The target is the same in the next test. In words: qHTS assay to identify small molecule agonists of the androgen receptor (AR) signaling pathway using the MDA cell line (AID 743040; note: nearly all actives have a fitted effect of over 20% in size). As to conditions: MDA-kb2 AR-luc cells, MMTV luciferase, 16 h; activity change: at 70.3 µM (top of the series), active compounds read high. Summed up:
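After a 5 h incubation at 37C and 0% CO2, MDA-kb2 reporter cells were dosed with compounds in DMSO and kept 16 h under the same conditions. Luciferase activity was then read as luminescence with ONE-Glo.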
On the technique in general: Quantitative high-throughput screening tests each substance at several concentrations.
Consider `CC1(C)[C@H](C(=O)O[C@H](C#N)c2cccc(Oc3ccccc3)c2)[C@@H]1C=C(Br)Br`, for which the Potency entry is “inactive”.
Still for that read-out and setting: as for `CCC1(C2=NCCN2)Cc2ccccc2O1` (centres undefined), the entry is “inactive”; as for `C=C(Cl)Cl`, “inactive”; as for `ClCc1ccccc1Cl`, “inactive”.
As to `CCC1(CCC(C)C)C(=O)NC(=O)NC1=O`, the Potency result is “inactive”.
For `CC(C)(C)CC(C)(C)c1ccc(O)cc1`, the Potency entry is “inactive”.
Turning to `Nc1c(Br)cc(Br)c2c1C(=O)c1ccccc1C2=O`, the Potency entry is “inactive”.
Turning to `N#CC(C#N)=Cc1ccc(O)c(O)c1`, the Potency entry was “inactive”.
As to `Clc1ccc2ccccc2c1`, the Potency entry was “inactive”.
`Cc1cnc(C2=NC(C)(C(C)C)C(=O)N2)c(C(=O)O)c1` (centres undefined): the Potency result was “inactive”.
Still for that read-out and setting: as for `CCCCCBr`, the entry is “inactive”; as for `O=C(Cl)OCCOCCOC(=O)Cl`, “inactive”.
For `CN(C)N`, the Potency entry is “inactive”.
Turning to `C[CH2][Hg][S]c1ccccc1C(=O)O`, the Potency result is “inactive”.
Regarding `O=C(N[C@H]1CN2CCC1CC2)c1ccc2c(c1)OCCO2`, the Potency entry is “inactive”.
As to `O=CC=O`, the Potency result is “inactive”.
On the same count and under the same terms, to `COCc1cnc(C2=NC(C)(C(C)C)C(=O)N2)c(C(=O)O)c1` (centres undefined) belongs “inactive”; to `CC(Cl)C(=O)O` (centres undefined), “inactive”; to `O=C(NCNC(=O)NC1C(=O)NC(=O)N1CO)NC1C(=O)NC(=O)N1CO` (centres undefined), “inactive”.
Same read-out and setting: as for `O=C(O)COc1cc(Cl)c(Cl)cc1Cl`, the entry is “inactive”.
Consider `FC(F)OC(F)(F)C(F)Cl` (centres undefined), for which the Potency result was “inactive”.
On the same count and under the same terms, to `NP(N)(=O)NC(=O)c1ccc(F)cc1` belongs “inactive”.

Test system in a further test: not listed separately
In words: qHTS assay to identify small molecule antagonists of the androgen receptor (AR) signaling pathway using the MDA cell line - cell viability counter screen (AID 743041; note: nearly all actives have a fitted effect of over 45% in size; note: potency is the fitted concentration of half-maximal effect). Particulars: MDA-kb2 viability, CellTiter-Fluor, 16 h, cells co-treated with R1881 androgen agonist; series mostly up to 70.3 µM. Summed up:
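R1881-driven MDA-kb2 AR-luc cells, 3,000/well, were dosed with library compounds for 16 h; cell health came from CellTiter-Fluor fluorescence in the reporter wells.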
`CC1(C)[C@H](C(=O)O[C@H](C#N)c2cccc(Oc3ccccc3)c2)[C@@H]1C=C(Br)Br`: the Potency entry is “inactive”.
On to `CCC1(C2=NCCN2)Cc2ccccc2O1` (centres undefined), for which the Potency entry was “inactive”.
On to `C=C(Cl)Cl`, for which the Potency result is “inactive”.
`ClCc1ccccc1Cl`: the Potency entry was “inactive”.
For `CCC1(CCC(C)C)C(=O)NC(=O)NC1=O`, the Potency result is “inactive”.
With `CCCN(CCC)c1c([N+](=O)[O-])cc(C(C)C)cc1[N+](=O)[O-]`, the Potency entry was “inactive”.
For `CCCCCCCCn1sccc1=O`, the Potency was 36 µM (active).
In the case of `Nc1c(Br)cc(Br)c2c1C(=O)c1ccccc1C2=O`, the Potency result is “inactive”.
For `CC(Oc1cccc(Cl)c1)C(=O)O` (centres undefined), the Potency result was “inactive”.
Still for that read-out and setting: as for `Clc1ccc2ccccc2c1`, the entry is “inactive”.
On the same count and under the same terms, as for `CCOC(=O)c1cncn1C(C)c1ccccc1` (centres undefined), the entry is “inactive”.
`Cc1cnc(C2=NC(C)(C(C)C)C(=O)N2)c(C(=O)O)c1` (centres undefined): the Potency result was “inactive”.
Same read-out and setting: as for `Cc1nc(N(C)C)nc(OC(=O)N(C)C)c1C`, the entry is “inactive”; as for `CCCCCBr`, “inactive”; as for `O=C(O)c1cc(Cl)ccc1Cl`, “inactive”.
Turning to `O=C(Cl)OCCOCCOC(=O)Cl`, the Potency entry was “inactive”.
In the case of `CN(C)N`, the Potency entry was “inactive”.
With `C=CCOCC1CO1` (centres undefined), the Potency entry was “inactive”.
`C[CH2][Hg][S]c1ccccc1C(=O)O`: the Potency was 9.87 µM (active) and 8.63 µM (active).
As for `O=C(O)C(Cl)(Cl)Br`, the Potency result is “inactive”.
For `CCC1(CC)C(=O)NC(=O)NC1=O`, the Potency entry was “inactive”.
With `O=C(N[C@H]1CN2CCC1CC2)c1ccc2c(c1)OCCO2`, the Potency entry was “inactive”.
As for `O=C1CC[C@@]2(O)[C@H]3Cc4ccc(O)c5c4[C@@]2(CCN3CC2CC2)[C@H]1O5`, the Potency entry is “inactive”.
`O=CC=O`: the Potency entry is “inactive”.
Turning to `CCOP(=O)(O)C(N)=O`, the Potency entry is “inactive”.
With `COCc1cnc(C2=NC(C)(C(C)C)C(=O)N2)c(C(=O)O)c1` (centres undefined), the Potency result is “inactive”.
Turning to `CC(Cl)C(=O)O` (centres undefined), the Potency entry was “inactive”.
As for `CCCCOC(=O)CCC(=O)OCCCC`, the Potency entry is “inactive”.
Regarding `O=C(NCNC(=O)NC1C(=O)NC(=O)N1CO)NC1C(=O)NC(=O)N1CO` (centres undefined), the Potency result was “inactive”.
`CCCC[N+](CCCC)(CCCC)CCCC`: the Potency entry was “inactive”.
Turning to `O=C(O)COc1cc(Cl)c(Cl)cc1Cl`, the Potency result is “inactive”.
For the compound `FC(F)OC(F)(F)C(F)Cl` (centres undefined), the Potency entry was “inactive”.
Regarding `NNCCO`, the Potency entry is “inactive”.
Same read-out and setting: as for `NP(N)(=O)NC(=O)c1ccc(F)cc1`, the entry is “inactive”.

The next test addresses Androgen receptor (Homo sapiens) (UniProt P10275). Briefly: qHTS assay to identify small molecule antagonists of the androgen receptor (AR) signaling pathway using the MDA cell line (AID 743042; note: nearly all actives have a fitted effect of over 55% in size; note: potency is the fitted concentration of half-maximal effect). Particulars: MDA-kb2 AR-luc, MMTV luciferase, R1881 antagonist, 16 h; series mostly up to 70.3 µM. Summed up: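 Antagonist mode: compounds plus R1881 agonist added to MDA-kb2 AR-luc cells, incubated 16 h at 37C. Luciferase reporter luminescence quantified, with multiplexed CellTiter-Fluor readout for cell viability.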
`CC1(C)[C@H](C(=O)O[C@H](C#N)c2cccc(Oc3ccccc3)c2)[C@@H]1C=C(Br)Br`: the Potency result was “inactive”.
Same read-out and setting: to `CCC1(C2=NCCN2)Cc2ccccc2O1` (centres undefined) belongs “inactive”.
Regarding `C=C(Cl)Cl`, the Potency result was “inactive”.
On to `ClCc1ccccc1Cl`, for which the Potency result is “inactive”.
For the compound `CCC1(CCC(C)C)C(=O)NC(=O)NC1=O`, the Potency entry was “inactive”.
As for `CC(C)(C)CC(C)(C)c1ccc(O)cc1`, the Potency result is “inactive”.
Regarding `Nc1c(Br)cc(Br)c2c1C(=O)c1ccccc1C2=O`, the Potency result was “inactive”.
Turning to `N#CC(C#N)=Cc1ccc(O)c(O)c1`, the Potency result was “inactive”.
Regarding `Clc1ccc2ccccc2c1`, the Potency result was “inactive”.
With `Cc1cnc(C2=NC(C)(C(C)C)C(=O)N2)c(C(=O)O)c1` (centres undefined), the Potency entry was “inactive”.
As to `CCCCCBr`, the Potency result was “inactive”.
Regarding `O=C(Cl)OCCOCCOC(=O)Cl`, the Potency result was “inactive”.
On to `CN(C)N`, for which the Potency result is “inactive”.
As for `C[CH2][Hg][S]c1ccccc1C(=O)O`, the Potency was 9.44 µM (active) and 7.7 µM (active).
With `O=C(N[C@H]1CN2CCC1CC2)c1ccc2c(c1)OCCO2`, the Potency result was “inactive”.
The same measure, in the same setting: as for `O=CC=O`, the entry is “inactive”; as for `COCc1cnc(C2=NC(C)(C(C)C)C(=O)N2)c(C(=O)O)c1` (centres undefined), “inactive”; as for `CC(Cl)C(=O)O` (centres undefined), “inactive”.
Turning to `O=C(NCNC(=O)NC1C(=O)NC(=O)N1CO)NC1C(=O)NC(=O)N1CO` (centres undefined), the Potency result was “inactive”.
Turning to `O=C(O)COc1cc(Cl)c(Cl)cc1Cl`, the Potency entry is “inactive”.
For `FC(F)OC(F)(F)C(F)Cl` (centres undefined), the Potency entry is “inactive”.
On to `NP(N)(=O)NC(=O)c1ccc(F)cc1`, for which the Potency result was “inactive”.
